# Experimental data from PubChem BioAssay (Tox21).
# Records with an inconclusive call do not appear. Unmarked numbers belong to inactive results. Active and inactive are the calls of the source. Calls come from the whole dose curve; as a rule, active = well fitted cell-killing curve with a large enough effect in the repeat runs; inconclusive = weak or mixed curves, or effect the other way; inactive = flat fitted curve, though single readings scatter.
# Assay: cAMP Responsive Elements (CRE) small molecule antagonists, cell-based qHTS assay: qHTS cell viability counter screen (AID 2060913); note: nearly all actives have a fitted effect of over 40% in size
# Conditions: CRE-bla HEK293T viability, CellTiter-Glo luminescence, 5 h; series mostly up to 92.4 µM; viability change, negative = cytotoxic: at the top concentration
# Method in brief: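 CRE-bla HEK293T cells (2,000/well, 18 h) given compound plus NKH477 0.25 uM final for 3 h at 37C; viability counter-screen by CellTiter-Glo luminescence in same wells after 30 min.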
# % is set by controls: 0 for no effect and ±100 for the full control effect.
Compound,"viability change, negative = cytotoxic",Potency
CC1c2ccccc2CN1NC(=O)c1ccc(Cl)c(S(N)(=O)=O)c1 (stereo not given),13.1% [at 42.5 µM],
CNCC[C@H](Oc1cccc2ccccc12)c1cccs1,-2.02% [at 42.5 µM],
O=C(O)CCc1ccccc1,2.31%,
Cc1ccc2ncccc2c1,,inactive
CC(=O)OC/C=C(\C)CCC=C(C)C,-6.07%,
COC(=O)c1cccnc1,,inactive
CN1C(=O)c2ccc([N+](=O)[O-])cc2C1=O,0.116%,
CCCCCCCCCCCC(=O)OCC(C)OC(=O)CCCCC(=O)O (stereo not given),10.7% [at 42.5 µM],
CC/C=C\CC1=C(C)CCC1=O,0.255%,
CC(C)(C)c1cc(CCC(=O)OCCSCCOC(=O)CCc2cc(C(C)(C)C)c(O)c(C(C)(C)C)c2)cc(C(C)(C)C)c1O,8.95% [at 42.5 µM],
C=CC(C)(O)CC/C=C(\C)CC (stereo not given),-0.82%,
CCCCC(=O)OCC(=O)[C@H]1[C@H](C)C[C@H]2[C@@H]3C[C@H](F)C4=CC(=O)C=C[C@]4(C)[C@@]3(F)[C@@H](O)C[C@@]21C,-1.08% [at 42.5 µM],
C[C@H](CN1CCCC1)C(=O)c1ccc(C(F)(F)F)cc1,-0.573% [at 42.5 µM],
CCCCOC(=O)CCCCCCCC(=O)OCCCC,6.72%,
CCCCC,3.57%,
OCCC1CCCCN1 (stereo not given),0.635%,
CCN(CC)c1ccc(N=Nc2ccccc2)cc1,-14.6%,
COc1ccc2cc(C=O)ccc2c1,0.28% [at 42.5 µM],
CCOC(=O)C(C)(C)Oc1ccc(Cl)cc1,,inactive
CC(=O)OCC1=C(C(=O)O)N2C(=O)[C@@H](NC(=O)CSc3ccncc3)[C@H]2SC1,0.136% [at 42.5 µM],

Compound,"viability change, negative = cytotoxic",Potency
O=C=NC1CCC(CC2CCC(N=C=O)CC2)CC1 (stereo not given),3.64%,
CN(C)CC/C=C1\c2ccccc2COc2ccccc21,0.0205% [at 42.5 µM],
CCN(CC)CCNC(=O)c1ccc(NC(C)=O)cc1,-3.36% [at 42.5 µM],
CCC[C@H](N[C@@H](C)C(=O)N1[C@H](C(=O)O)C[C@@H]2CCCC[C@@H]21)C(=O)OCC,,inactive
CCOc1ccc2c(c1)C(C)CC(C)(C)N2 (stereo not given),-4.72%,
COc1cccc([C@H](O)C2CCN(CCc3ccc(F)cc3)CC2)c1OC,-8.49%,
CCC(=O)OCCOc1ccccc1,-0.167%,
Cc1onc(-c2c(Cl)cccc2Cl)c1C(=O)N[C@@H]1C(=O)N2[C@@H]1SC(C)(C)[C@@H]2C(=O)O,3.04% [at 42.5 µM],
CCCc1ccc(O)c(OC)c1,5.47%,
OC/C=C/c1ccccc1,-1.87%,
CC(C)CCCCCCOC(=O)C1CCCCC1C(=O)OCCCCCCC(C)C (stereo not given),7.32%,
CCC(=O)OC(C)(C)C1CC=C(C)CC1 (stereo not given),-10.6%,
C=C(C)C(=O)OCC1CCCO1 (stereo not given),3.56%,
O=[Si]=O,0.951%,
O=C(c1ccccc1)c1ccc(O)cc1O,,inactive
COc1cc(/C=C/C(=O)O[C@H]2CC[C@]34C[C@]35CC[C@]3(C)[C@@H]([C@H](C)CCC=C(C)C)CC[C@@]3(C)[C@@H]5CC[C@H]4C2(C)C)ccc1O,3.89% [at 42.5 µM],
CC[C@H](C)C(=O)O[C@H]1C[C@H](O)C=C2C=C[C@H](C)[C@H](CC[C@@H](O)C[C@@H](O)CC(=O)O)[C@H]21,0.0845%,
Cc1cccc(N(C)C(=S)Oc2ccc3c(c2)CCC3)c1,-14% [at 42.5 µM],
CCN(C(=O)c1cc(C)cc(OC[C@H](C)Nc2ccncc2)c1)C(C)C,0.96% [at 42.5 µM],
C=CCS(=O)(=O)O,13.4%,

# Assay: cAMP Responsive Elements (CRE) small molecule agonists, cell-based qHTS assay: qHTS cell viability counter screen (AID 2060914); note: nearly all actives have a fitted effect of over 50% in size; note: potency is the fitted concentration of half-maximal effect
# Conditions: CRE-bla HEK293T viability, CellTiter-Glo luminescence, 5 h; series mostly up to 92.4 µM; activity change, negative = cytotoxicity: at the top concentration
# Method in brief: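 Cytotoxicity was measured as ATP luminescence (CellTiter-Glo, 30 min at room temperature) in the same wells as the CRE-bla FRET read-out. HEK293T CRE-bla cells had 3 h compound exposure at 37C/5% CO2.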
Compound,"activity change, negative = cytotoxicity",Potency
CC1c2ccccc2CN1NC(=O)c1ccc(Cl)c(S(N)(=O)=O)c1 (stereo not given),-2.24% [at 42.5 µM],
CNCC[C@H](Oc1cccc2ccccc12)c1cccs1,1.01% [at 42.5 µM],
O=C(O)CCc1ccccc1,1.1%,
Cc1ccc2ncccc2c1,,54.5 µM (active)
CC(=O)OC/C=C(\C)CCC=C(C)C,,inactive
COC(=O)c1cccnc1,,inactive
CN1C(=O)c2ccc([N+](=O)[O-])cc2C1=O,8%,
CCCCCCCCCCCC(=O)OCC(C)OC(=O)CCCCC(=O)O (stereo not given),3.17% [at 42.5 µM],
CC/C=C\CC1=C(C)CCC1=O,0.122%,
CC(C)(C)c1cc(CCC(=O)OCCSCCOC(=O)CCc2cc(C(C)(C)C)c(O)c(C(C)(C)C)c2)cc(C(C)(C)C)c1O,8.17% [at 42.5 µM],
C=CC(C)(O)CC/C=C(\C)CC (stereo not given),-1.75%,
CCCCC(=O)OCC(=O)[C@H]1[C@H](C)C[C@H]2[C@@H]3C[C@H](F)C4=CC(=O)C=C[C@]4(C)[C@@]3(F)[C@@H](O)C[C@@]21C,-2.3% [at 42.5 µM],
C[C@H](CN1CCCC1)C(=O)c1ccc(C(F)(F)F)cc1,-1.45% [at 42.5 µM],
CCCCOC(=O)CCCCCCCC(=O)OCCCC,5.66%,
CCCCC,1.27%,
OCCC1CCCCN1 (stereo not given),0.585%,
CCN(CC)c1ccc(N=Nc2ccccc2)cc1,-5.52%,
COc1ccc2cc(C=O)ccc2c1,21.5% [at 42.5 µM],
CCOC(=O)C(C)(C)Oc1ccc(Cl)cc1,,inactive
CC(=O)OCC1=C(C(=O)O)N2C(=O)[C@@H](NC(=O)CSc3ccncc3)[C@H]2SC1,1.99% [at 42.5 µM],

Compound,"activity change, negative = cytotoxicity",Potency
O=C=NC1CCC(CC2CCC(N=C=O)CC2)CC1 (stereo not given),-26.5%,
CN(C)CC/C=C1\c2ccccc2COc2ccccc21,-1.12% [at 42.5 µM],
CCN(CC)CCNC(=O)c1ccc(NC(C)=O)cc1,8.14% [at 42.5 µM],
CCC[C@H](N[C@@H](C)C(=O)N1[C@H](C(=O)O)C[C@@H]2CCCC[C@@H]21)C(=O)OCC,1.19% [at 42.5 µM],
CCOc1ccc2c(c1)C(C)CC(C)(C)N2 (stereo not given),2.85%,
COc1cccc([C@H](O)C2CCN(CCc3ccc(F)cc3)CC2)c1OC,3.75%,
CCC(=O)OCCOc1ccccc1,1.8%,
Cc1onc(-c2c(Cl)cccc2Cl)c1C(=O)N[C@@H]1C(=O)N2[C@@H]1SC(C)(C)[C@@H]2C(=O)O,-2.69% [at 42.5 µM],
CCCc1ccc(O)c(OC)c1,13.9%,
OC/C=C/c1ccccc1,-1.66%,
CC(C)CCCCCCOC(=O)C1CCCCC1C(=O)OCCCCCCC(C)C (stereo not given),8.68%,
CCC(=O)OC(C)(C)C1CC=C(C)CC1 (stereo not given),-8.67%,
C=C(C)C(=O)OCC1CCCO1 (stereo not given),1.56%,
O=[Si]=O,-2.45%,
O=C(c1ccccc1)c1ccc(O)cc1O,,inactive
COc1cc(/C=C/C(=O)O[C@H]2CC[C@]34C[C@]35CC[C@]3(C)[C@@H]([C@H](C)CCC=C(C)C)CC[C@@]3(C)[C@@H]5CC[C@H]4C2(C)C)ccc1O,0.0451% [at 42.5 µM],
CC[C@H](C)C(=O)O[C@H]1C[C@H](O)C=C2C=C[C@H](C)[C@H](CC[C@@H](O)C[C@@H](O)CC(=O)O)[C@H]21,,5.45 µM (active)
Cc1cccc(N(C)C(=S)Oc2ccc3c(c2)CCC3)c1,-15.9% [at 42.5 µM],
CCN(C(=O)c1cc(C)cc(OC[C@H](C)Nc2ccncc2)c1)C(C)C,-15.9% [at 42.5 µM],
C=CCS(=O)(=O)O,12.6%,
